TR SRC2 fluor cs = Texas Red fluorescence interference in TRb-SRC2 counter-screen | Potency, µM (doses to about 106 µM), inactives show top-dose fluorescence change, negative = quenching | TRb/SRC2 Texas Red total fluorescence interference | hit rate 0.29% among 280,000; active means well fitted curve in either direction with a large enough effect; inconclusive means small, poorly fitted or top-dose-only effect; further: potency means the concentration at half of the fitted maximal effect
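Flags fluorescent or light-absorbing compounds by total fluorescence, S + 2P, at 555 nm excitation and 632 nm emission. Mixture: 20 nM Texas Red SRC2 peptide, 0.6 uM human TRb LBD, 1 uM T3, 5% DMSO; compound exposure 5 h at ambient temperature.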
GoLoco inh red = inhibitors of human Gai1-RGS12 GoLoco interaction (red fluorophore); P63096; Gai1:RGS12 GoLoco peptide FP, rhodamine, 10 min; Potency, µM (doses to about 61.6 µM), without a hit: at the highest dose activity, negative = inhibition, usual class: inhibitors; hit rate 0.44% among 230,000; AID 880; active means well fitted inhibition curve with a large enough effect, not every such curve was filed as active; inactive means no such curve, though single readings can be large or run the other way; further: potency means the concentration at half of the fitted maximal effect; nearly all actives have a fitted effect of over 30% in size
Target sequence (P63096 whole entry, looked up): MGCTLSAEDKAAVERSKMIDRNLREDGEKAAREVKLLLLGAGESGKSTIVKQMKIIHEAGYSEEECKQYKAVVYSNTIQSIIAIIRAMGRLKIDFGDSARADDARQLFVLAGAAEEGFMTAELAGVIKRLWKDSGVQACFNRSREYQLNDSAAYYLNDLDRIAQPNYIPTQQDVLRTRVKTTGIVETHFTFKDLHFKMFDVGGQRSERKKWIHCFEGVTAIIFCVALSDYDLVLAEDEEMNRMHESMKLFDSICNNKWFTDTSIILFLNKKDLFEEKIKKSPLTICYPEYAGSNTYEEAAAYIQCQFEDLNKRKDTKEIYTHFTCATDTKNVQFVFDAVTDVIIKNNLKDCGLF
Coupling enz = counter-screen for Giardia aldolase inhibitors: coupling enzyme system; AID 2472; coupling enzyme system counterscreen, AmpLite Red fluorescence; activity change, negative = inhibition, % at 58.2 µM, hits read low; hit rate 0.67% among 290,000; in the data active means activity change below about -30%
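First, compound is pin-transferred into glyceraldehyde-3-phosphate coupling-enzyme reagent at 57.5 uM final and held 10 min at RT. Next, substrate, coupling system and AmpLite Red are added. After 20 min RT, fluorescence (525/598 nm) is read.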
TRb SRC2 PPI = inhibitors of human thyroid hormone receptor beta-SRC2 interaction | P10828 | TRbeta-SRC2 peptide binding, fluorescence polarization; receptor liganded with 1 µM T3 | Potency, µM (highest dose often 106 µM), for the others: at the top dose activity change, negative = inhibition, most hits filed as inhibitors | hit rate 0.065% among 280,000 | AID 1469; active means well fitted inhibition curve with a large enough effect; inconclusive means small, poorly fitted or top-dose-only effect, or effect the other way;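 further: potency means the concentration at half of the fitted maximal effect; plate controls were bound peptide for no effect and peptide without receptor for full effect; nearly all actives have a fitted effect of over 50% in size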
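Quantitative HTS by FP: 0.6 uM TRb LBD, 20 nM labeled SRC2 20-mer, 1 uM T3, 5% DMSO; 5 hr ambient incubation; % activity per concentration and potencies from concentration series.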
* = called active by the depositor; [ ] = dose if it differs, or a comment. In the library only some 0.93% were active in any assay of this set; here they are far more common. Unless noted, on the % scale 0 is the no-effect control and ±100 the full control effect.

`COc1cc(/C=C/c2nc(C#N)c(N3CCN(C)CC3)o2)cc(OC)c1OC` gave TR SRC2 fluor cs -2% and TRb SRC2 PPI 9%.
For CCCCCCc1ccc(C(=O)CCN(C)C)cc1 the results were TR SRC2 fluor cs 1%, Coupling enz 6 and TRb SRC2 PPI 16µM*.
Screening O=S(=O)(/N=C/c1c(O)ccc2ccccc12)c1cccs1 returned TR SRC2 fluor cs inconclusive, GoLoco inh red -7%, Coupling enz -50* and TRb SRC2 PPI 28µM*.
Nc1nc(O)c(N=Nc2ccc(S(N)(=O)=O)cc2)c(=O)[nH]1 was read as Coupling enz -1.
CCC(C=C[C@@H]1OC(=O)C=C[C@H]1C)=C[C@H](C)CC=CC(C)=C[C@@H](C)C(=O)[C@@H](C)[C@H](O)[C@@H](C)CC(C)=CC(=O)O was read as TR SRC2 fluor cs 0%[2.82 µM], GoLoco inh red 2%[0.551 µM], Coupling enz -59* and TRb SRC2 PPI 1%[2.82 µM].
CC(CN1CCOCC1)OC(=O)c1ccccc1 (configuration not stated) was read as TR SRC2 fluor cs -1%, GoLoco inh red 2%, Coupling enz 6 and TRb SRC2 PPI -1%.
For Cc1coc2c1C(=O)C(=O)c1c-2ccc2c(C)cccc12 the results were TR SRC2 fluor cs -7%, GoLoco inh red -8%, Coupling enz -55* and TRb SRC2 PPI -21%.
`COc1cccc(OCCSc2nnc3sc4ccccc4n23)c1` gave TR SRC2 fluor cs -2%, GoLoco inh red -7%, Coupling enz -42* and TRb SRC2 PPI 1%.
CCCC[C@]12Cc3cc(OC)c(OC)cc3C(O1)C1=C(O2)C(=O)c2ccccc2C1=O was read as Coupling enz -36*.
Screening CCSc1ccc2cc(OC)ccc2[n+]1CC returned TR SRC2 fluor cs -3%, GoLoco inh red 2.5µM*, Coupling enz 0 and TRb SRC2 PPI 2%.
`Cc1cc(=O)[nH]c2nnc(SCC(N)=O)n12` gave TR SRC2 fluor cs -2% and TRb SRC2 PPI -9%.
Cc1onc(-c2ccccc2)c1C(=O)NC1C(=O)N2C(C(=O)O)C(C)(C)S[C@@H]12 (some centres not stated) was read as TR SRC2 fluor cs 0%, GoLoco inh red 3%, Coupling enz 4 and TRb SRC2 PPI 9%.
Cc1ccc(C(=O)Nc2cc3cc(Cl)ccc3oc2=O)cc1 was read as TR SRC2 fluor cs -13% and TRb SRC2 PPI -1%.
Screening CC(C)CNC(=S)NNC(=O)c1csc2c1CCCC2 returned TR SRC2 fluor cs -2%, GoLoco inh red 4%, Coupling enz 4 and TRb SRC2 PPI 5%.
For O=C(NCC(c1cccnc1)N1CCc2ccccc2C1)C(=O)Nc1ccc(F)cc1F (configuration not stated) the results were TR SRC2 fluor cs 2.8µM*[quencher] and TRb SRC2 PPI inconclusive.
Cc1cc(O)ccc1N=Cc1c(C(F)(F)F)[nH][nH]c1=O was read as TR SRC2 fluor cs 32µM*[fluorescent], GoLoco inh red 7.1µM*, Coupling enz -22 and TRb SRC2 PPI 6.3µM*.
For CNc1nc(-c2c[nH]c3ccccc23)cs1 the results were TR SRC2 fluor cs inconclusive, GoLoco inh red 201%, Coupling enz -5 and TRb SRC2 PPI -7%.
`CC1(C)C(=O)N(Br)C(=O)N1Cl` gave TR SRC2 fluor cs -2%[201 µM] and TRb SRC2 PPI 1%[201 µM].
O=C(Nc1ccc2ccccc2c1)N1CCN(c2ncccc2C(F)(F)F)CC1 was read as TR SRC2 fluor cs -1%, Coupling enz -50* and TRb SRC2 PPI -3%.
COc1cccc(C(=O)Nc2ccc3nc(N4CCC(C)CC4)cc(C)c3c2)c1 was read as TR SRC2 fluor cs -2% and TRb SRC2 PPI 2%.
For C=Cc1ccc(P(c2ccccc2)c2ccccc2)cc1 the results were TR SRC2 fluor cs 3%[201 µM] and TRb SRC2 PPI 11%[201 µM].
O=S(=O)(c1ccc(Cl)nc1)N1CCc2ccccc21 was read as TR SRC2 fluor cs -3%, GoLoco inh red 2%, Coupling enz -5 and TRb SRC2 PPI -3%.
Screening COc1cc(NC(C)=O)c2ncccc2c1[N+](=O)[O-] returned TR SRC2 fluor cs 1%, GoLoco inh red 10%, Coupling enz -66* and TRb SRC2 PPI -1%.
Screening CCc1ccccc1NC(=O)Nc1c[nH]c(=O)[nH]c1=O returned TR SRC2 fluor cs -1% and TRb SRC2 PPI -3%.
Screening N[C@@H]1[C@@H](O)[C@H](O)[C@@H](CO)O[C@H]1O returned TR SRC2 fluor cs -1%[201 µM] and TRb SRC2 PPI 0%[201 µM].
`COc1ccc(OC)c(Nc2nc(-c3sc(N)nc3C)cs2)c1` gave TR SRC2 fluor cs -4%, GoLoco inh red 29%, Coupling enz -31* and TRb SRC2 PPI -1%.
O=C(O)/C=C/C(=O)Nc1ccc(OC(F)(F)F)cc1Br was read as TR SRC2 fluor cs -8%, GoLoco inh red -2%, Coupling enz -1 and TRb SRC2 PPI 32µM*.
CC(=O)c1c(C)oc2c(Br)cc(NS(=O)(=O)c3ccc(Br)cc3)cc12 was read as TR SRC2 fluor cs -3% and TRb SRC2 PPI -6%.
`COC(=O)[C@H]1C[C@@H]1[C@H](NC(C)=O)c1ccccc1` gave TR SRC2 fluor cs -22%, GoLoco inh red 1.3µM*, Coupling enz 1 and TRb SRC2 PPI -8%.
For Cc1ccc(NC2=C(NC(=O)c3ccccc3)C(=O)c3ccccc3C2=O)cc1Cl the results were TR SRC2 fluor cs -3%, GoLoco inh red -14%, Coupling enz -48* and TRb SRC2 PPI 0%.
CCS(=O)(=O)NCc1ccc2[nH]c3c(c2c1)CCCC3 was read as TR SRC2 fluor cs 0%, GoLoco inh red 9%, Coupling enz -44* and TRb SRC2 PPI -3%.
For O=C(Nc1ccc(O)cc1)C1CC=CCC1 (configuration not stated) the results were TR SRC2 fluor cs 8%, GoLoco inh red 25µM*, Coupling enz -9 and TRb SRC2 PPI -24%.
C/C(=N\NC(=O)Cc1csc(N2CCOCC2)n1)c1ccccc1 was read as TR SRC2 fluor cs -1%, GoLoco inh red 7%, Coupling enz 0 and TRb SRC2 PPI -4%.
O=C1CC[C@H](NC(=O)c2ccccc2)C(=O)N1 was read as GoLoco inh red -1%[14.2 µM].
CC(=O)CC(=O)Nc1ccc(Cl)cn1 was read as TR SRC2 fluor cs -1%, GoLoco inh red 11%, Coupling enz -1 and TRb SRC2 PPI -1%.
`COc1ccc(-c2cccc(NS(=O)(=O)c3ccc(C)s3)c2)nn1` gave TR SRC2 fluor cs -4% and TRb SRC2 PPI -1%.
Screening Cc1c(N/N=C(\C#N)C(=O)c2ccccc2)c(=O)n(-c2ccccc2)n1C returned TR SRC2 fluor cs 2.2µM*[quencher], GoLoco inh red -1%, Coupling enz 0 and TRb SRC2 PPI -12%.

High-throughput results (PubChem BioAssay)
